Experimental data taken from PubChem BioAssay (NCI).
The panel holds about 79,000 compounds, 15% with a hit somewhere; the sample as a whole holds those more often. The source made the active and inactive calls. Rule as the data show it: active = growth inhibition above about 70%; inactive = the rest. Where a SMILES comes first, the peptide text is derived from it. [ ]: non-standard residue; d: D form. ξ: configuration not given here. ξP = O=C(O)C1CCCN1

Assays:
[1] = NCI Yeast Anticancer Drug Screen. Data for the mec2-1 strain (AID 157); conditions: S. cerevisiae mec2-1 strain, at 50.0 µM, stronger effect = higher value
Procedure, shortened: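 Compounds were applied to mec2-1 yeast cells. Their growth was then compared with that of vehicle-treated cultures to give growth inhibition.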

[2] = NCI Yeast Anticancer Drug Screen. Data for the sgs1 mgt1 strain (AID 161);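 also: 0% = growth of cultures given vehicle only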; conditions: S. cerevisiae sgs1 mgt1 strain, at 50.0 µM, stronger effect = higher value
Procedure, shortened: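 Compounds are added to genetically altered yeast, and growth is compared with cultures given vehicle alone to give percent inhibition.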

[3] = NCI Yeast Anticancer Drug Screen. Data for the cln2 rad14 strain (AID 165);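 also: 0% = growth equal to vehicle treated cultures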; conditions: S. cerevisiae cln2 rad14 strain, at 50.0 µM, stronger effect = higher value
Procedure, shortened: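 Strain: cln2 rad14 yeast, altered in cell cycle control and DNA damage repair. Read-out: growth inhibition vs vehicle.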

[4] = NCI Yeast Anticancer Drug Screen. Data for the bub3 strain (AID 167); conditions: S. cerevisiae bub3 mutant strain, at 50.0 µM, stronger effect = higher value
Procedure, shortened: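 Steps: expose the mutant yeast strain to compound; grow alongside vehicle-treated cultures; measure growth; express inhibition against the vehicle cultures.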

[5] = NCI Yeast Anticancer Drug Screen. Data for the mlh1 rad18 strain (AID 175); conditions: S. cerevisiae mlh1 rad18 strain growth inhibition; at 50.0 µM; stronger effect = higher value
Procedure, shortened: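 A repair-deficient yeast strain is exposed to test compound, and growth is scored relative to vehicle-treated controls.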

Measured: growth inhibition

O=C1O/C(=C(\Br)c2ccccc2)c2ccccc21
inactive: [1] -1.4% | [2] 55.2% | [3] 4.2% | [4] 29.1% | [5] 31.6%

O=C1OC(=O)C2C3C=CC(C4C=C(C5CC5)C43)C12 (stereo not drawn)
inactive: [1] -4.05% | [2] -4.1% | [3] -22.9% | [4] -5.5% | [5] 5.2%

CCCC(SCC(=O)O)SCC(=O)O
inactive: [1] -6.05% | [2] -6.85% | [3] -41.8% | [4] -4.75% | [5] -17%

CC1(C)[C@@H]2C[C@H]1C(Cc1cccc(C[C@H]3c4cc(-c5ccccn5)ncc4[C@H]4C[C@@H]3C4(C)C)c1)c1cc(-c3ccccn3)ncc12 (stereo partly drawn)
inactive: [1] -14.7% | [2] 4.95% | [3] -7.7% | [4] 45.2% | [5] -8.65%

N#CCc1csc(-c2ccccc2)n1
inactive: [1] 16.8% | [2] 6.2% | [3] 15.2% | [4] 1.55% | [5] 27%

CCCCCCCCCCCCCCCCCCNC(=S)N(C)C
inactive: [1] 0.2% | [2] 8.1% | [3] 1.25% | [4] 38.6% | [5] 5.05%

CCOCC(=O)N[C@H]1CCc2cc(OC)c(OC)c(OC)c2-c2ccc(SC)c(=O)cc21
inactive: [1] 26.9% | [2] 12.2% | [3] -53.6% | [4] -8.3% | [5] 47.1%

Cc1nnsc1-c1nc2ccccc2[nH]1
inactive: [1] 1.95% | [3] 20.1% | [4] 32.5% | [5] 38.4%

CC(C)(C)CC(C)(C)NCc1ccc(Cl)cc1
inactive: [1] 45% | [2] 61.3% | [3] 40.2% | [4] 65.6% | [5] 60.6%

CC(=O)C1=C(C)C2CC3(C)CC(C2(C)C1)C3(C)C (stereo not drawn)
inactive: [1] -17.1% | [2] -0.95% | [3] 10.6% | [4] -9.75% | [5] -6%

COC1=CC(=O)C(C)=CC1=O
inactive: [1] 2.65% | [2] 3.5% | [3] 7.35% | [4] 16.3% | [5] 7.5%

O=C(O)CCc1cccc2c(=O)cc(-c3ccccc3)oc12
inactive: [1] -1.7% | [2] 0.8% | [3] 30.9% | [4] 8.35% | [5] 3.35%

CN(C)Cc1onc(-c2c(Cl)cccc2Cl)c1C(=O)O
inactive: [1] 8.2% | [2] -9.95% | [3] 6.05% | [4] 21.2% | [5] 8.4%

COc1cc2c(c(OC)c1OC)C(=O)[C@H]1OC(=O)N[C@@H]21
inactive: [1] 3.05% | [2] 5.2% | [3] 2.1% | [4] 12.9% | [5] -32%

NCC(=O)N1CCCC1C(=O)NCC(=O)NCC(=O)O (stereo not drawn) (H-G[ξP]GG-OH)
inactive: [1] 0.95% | [2] 4.8% | [3] -32% | [4] -16.9% | [5] 3.15%

Nc1nc(=O)n(C2OC(CO)C(O)C2O)cc1F (stereo not drawn)
inactive: [1] -10.2% | [2] 4.4% | [3] -3.1% | [4] 11.5% | [5] 7.6%

CCCN/C=C1\CC(=O)N(C)C1=O
inactive: [1] 8.45% | [2] 2.5% | [3] -33.7% | [4] 6.4% | [5] 11.2%

Cc1nn(-c2ccc(Cl)cc2)c2c1c(=O)[nH]c1ccccc12
inactive: [1] -3.45% | [2] 1% | [3] -24.6% | [4] -2.05% | [5] -5.05%

CCOC(=O)c1ccc[n+]([O-])c1
inactive: [1] -9.95% | [2] -18.6% | [3] -107% | [4] -13.2% | [5] -10.8%

CC1=Nc2nc3ccccc3n2C(C)(C)C1
inactive: [1] 18.8% | [2] 11.6% | [3] -3.95% | [4] -0.2% | [5] -34.1%

C(=C1c2c(ccc3ccccc23)Oc2ccc3ccccc3c21)c1ccccc1
inactive: [1] 10.6% | [2] 12.3% | [3] -30.1% | [4] 1.65% | [5] 14.3%

O=[N+]([O-])c1cccnc1Oc1cccc(C(F)(F)F)c1
inactive: [1] 21.9% | [2] 14.4% | [3] -7.95% | [4] -16.1% | [5] 1.15%

c1ccc(C(c2cccc3c2ccc2ccccc23)C(c2ccccc2)c2cccc3c2ccc2ccccc23)cc1 (stereo not drawn)
inactive: [1] -9.6% | [2] -33.3% | [3] -19.6% | [4] -22.4% | [5] -12.7%

CC1(c2ccccc2)OCCS1 (stereo not drawn)
inactive: [1] 21.1% | [2] 19.8% | [3] 14.6% | [4] 1.1% | [5] 28.8%

Nc1cc(Cl)cc(S(=O)(=O)O)c1O
inactive: [1] -0.05% | [2] -2.95% | [3] -65.9% | [4] 9.05% | [5] -13.9%

Cn1c(=O)c2c(nc(Cc3ccccc3)n2CC(=O)O)n(C)c1=O
inactive: [1] -18.1% | [2] -30.8% | [3] -6.95% | [4] -32.1% | [5] -18.9%

N#CC(NCc1ccccc1)C(O)c1ccccc1 (stereo not drawn)
inactive: [1] 11% | [2] 2.25% | [3] 16.8% | [4] 9.25% | [5] 11.9%

O=C(COc1c(Cl)c(Cl)c(Cl)c(Cl)c1Cl)Nc1cccc(Cl)c1
inactive: [1] 2% | [2] 5.25% | [3] 15.2% | [4] 21.3% | [5] 22.8%

OCc1c(CO)c(-c2ccc(Cl)cc2)n2c1CCC2
inactive: [1] -15% | [2] 8.4% | [3] 29.2% | [4] -6.35% | [5] 34.5%

C=CCN(CC=C)C(=O)C(=C)C
inactive: [1] -0.05% | [2] -5.5% | [3] 2.6% | [4] 3.7% | [5] -4.1%

COC1O[C@H]2CCN(C(=O)OCc3ccccc3)[C@H]2[C@H]1OCc1ccccc1 (stereo partly drawn)
inactive: [1] -11.6% | [2] 20.2% | [3] 4.05% | [4] 28.6% | [5] 44.5%

O=C1NC(=O)c2ccccc2/C1=C/c1ccc2c(c1)OCO2
inactive: [1] -8.25% | [2] -13.3% | [3] -32.5% | [4] -2.6% | [5] -26.6%

CN(CC(=O)O)Cc1oc(CO)cc(=O)c1O
inactive: [1] -9.5% | [2] -6.1% | [3] -37.5% | [4] -40% | [5] -14.3%

CCC1(C)C(=O)C(C)(CC)C1=O (stereo not drawn)
inactive: [1] 20.6% | [2] 21.4% | [3] 0.6% | [4] 20% | [5] 6.85%

CCO[Si](OCC)(OCC)c1ccccc1
inactive: [1] -21.3% | [2] -10.7% | [3] -5.85% | [4] -14.5% | [5] -15.8%

CNC1C(CO)OC(OC)C1O (stereo not drawn)
inactive: [1] 12% | [2] 7.1% | [3] 8% | [4] 1.2% | [5] -2.85%

OCCOc1c(Cl)c(C(Cl)(Cl)Cl)nc2ccccc12
active: [1] 95.3% | [2] 91% | [4] 94% | [5] 94.3%
inactive: [3] 46%

C=C=CON1CCCCC1
inactive: [1] 14.9% | [2] -24.9% | [3] -5% | [4] -12.7% | [5] -0.6%

S=c1[nH]nc(COc2cccc3cccnc23)n1-c1ccccc1
inactive: [1] 2.55% | [2] 2.05% | [3] 25.9% | [4] 13.4%

O=c1sc2ccccc2n1CCN(CCn1c(=O)sc2ccccc21)c1ccccc1
inactive: [1] -7.75% | [2] 13.6% | [3] -45.5% | [4] 1.65% | [5] 14.2%
